Source: PubChem BioAssay (NCI)
About 83,000 compounds went through this panel and 20% of them were active in at least one assay; those are over-represented in the sample as a whole.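 Values shown are percent growth following 48 h exposure of cells in 96-well plates to a single concentration of compound; below 10 was considered active.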 Unmarked numbers belong to inactive results.

Tested on: HOP-62 NSCLC
Assay: NCI-60 one-dose screen, 48 h (100 = growth as untreated, 0 = no growth, -100 = all killed)
Conditions: 10 µM
Method: Growth inhibition of the HOP-62 human Non-Small Cell Lung tumor cell line is measured as a screen for anti-cancer activity. Cells are grown in 96 well plates and exposed to the test compound for 48 hours. Compounds are tested at a single concentration, which is 10^-5 M for most compounds. The reported endpoint is percent growth (GI% or GIPRCNT), where numbers from 0 - 100% represent growth inhibition, and numbers from -100% - 0 represent cell death. For example, a value of 40 represents 60% growth inhibition. A value of 0 means no net growth occurred over the course of the experiment. A value of -40 indicates 40% of cells at the beginning of the experiment died by the end of the experiment. A value of -100 means all cells are dead at the end of the experiment.
NCI-60 Human Tumor Cell Lines Screen was performed using the standard one-dose NCI protocol, which is described in more detail at https://dtp.cancer.gov/discovery_development/nci-60/default.htm.
Compounds with GIPRCNT values below 10 were considered active. Activity score was based on GIPRCNT using the following formula: […]
Score is 0 for GIPRCNT values of 100 or above, 50 for GIPRCNT values of 0, and 100 for GIPRCNT values of -100.

Q: `Cc1ccc(C)n1-c1ccsc1C(=O)NNC(=O)CCl` was tested. Which growth did it give?
A: 101%

Q: Which growth does the source give for `O=C(Nc1ccccc1)OCCc1ccccc1` here?
A: 103%

Q: Which growth does the source give for `CCC/C=C(/C(C)=O)C(=O)OCC` here?
A: 108%

Q: Which growth does the source give for `O=[N+]([O-])c1ccc(-c2ncc(-c3ccc(Br)cc3)o2)cc1` here?
A: 114%

Q: `O=C(O)c1cc([N+](=O)[O-])ccc1Cl` was tested. Which growth did it give?
A: 113%

Q: How did the growth turn out when `COC(=O)c1[nH]c(=O)c(C#N)c(C(=O)OC)c1C(=O)c1ccccc1` was run?
A: 94.2%

Q: With `CC1CC(O)CC(C)(C)C1` (stereo not given) as the compound, how does the growth read?
A: 97.9%

Q: With `C/C(O)=C(\C=N\C(N)=S)C(=O)Nc1ccccc1` as the compound, how does the growth read?
A: 90.9%

Q: `CC(=O)Nc1cccc(Cl)c1C` was tested. Which growth did it give?
A: 100%

Q: Which growth does the source give for `NC(=O)c1ccc(N=C(N)N=C(N)N)cc1` here?
A: 87.2%

Q: How did the growth turn out when `O=C(CC(=O)c1ccccc1O)c1ccccc1` was run?
A: 77.2%

Q: For `CC(=O)/C(Cc1ccccc1)=N/O`, which growth is on record?
A: 98.4%

Q: `CC(=O)N(C)c1ccc([N+](=O)[O-])cc1` was tested. Which growth did it give?
A: 111%

Q: Which growth does the source give for `Nc1ccc(C(=O)c2ccc(N)c(Br)c2)cc1Br` here?
A: 29.5%

Q: `CCO/C=C1\SC(=S)N(c2cccc(C)c2)C1=O` was tested. Which growth did it give?
A: 88.9%

Q: How did the growth turn out when `O=C(NCO)c1ccccc1` was run?
A: 97.8%

Q: For `O=[N+]([O-])c1ccc(O)c(S(=O)(=O)O)c1`, which growth is on record?
A: 101%

Q: Which growth does the source give for `CC(=O)OCC(=O)[C@@]1(O)CC[C@H]2[C@@H]3CC[C@@H]4C[C@H](O)CC[C@]4(C)[C@H]3C(=O)C[C@@]21C` here?
A: 105%

Q: With `CCNCCCCNCCCCNCCCCNCCCCNCC` as the compound, how does the growth read?
A: 113%

Q: How did the growth turn out when `FC(F)(F)c1ccc2c(c1)N(CCCN1CCN(C3CC3)CC1)c1ccccc1S2` was run?
A: 95.7%

Q: For `CC(C)=NNc1ccc([N+](=O)[O-])cc1[N+](=O)[O-]`, which growth is on record?
A: 87.9%

Q: With `Nc1ccc(N=Nc2ccc(S(=O)(=O)O)cc2)c2ccccc12` as the compound, how does the growth read?
A: 63.7%

Q: Which growth does the source give for `CN(C)Cc1cc(C(C)(C)CC(C)(C)C)ccc1O` here?
A: 91.6%

Q: With `CNS(=O)(=O)c1ccc(Cl)c(Cl)c1` as the compound, how does the growth read?
A: 82.3%

Q: How did the growth turn out when `CCOc1ccccc1/C=N/Nc1nc2ccccc2o1` was run?
A: 97.2%

Q: Which growth does the source give for `O=C(O)c1ccccc1NCc1ccco1` here?
A: 95.7%

Q: With `Cc1nc2c(ccc3ccccc32)s1` as the compound, how does the growth read?
A: 103%

Q: For `CC1(C)Nc2cccc3c(N=Nc4ccc(N=Nc5ccccc5)c5ccccc45)ccc(c23)N1`, which growth is on record?
A: 93.1%

Q: How did the growth turn out when `Oc1ccc(N=Nc2ccc(Br)cc2)c(O)c1` was run?
A: 27.5%

Q: For `CC1CCC2C(C)(C)C3CC12CC1OC13C` (stereo not given), which growth is on record?
A: 109%

Q: With `O=C(Cc1ccccc1)Cc1ccccc1` as the compound, how does the growth read?
A: 110%

Q: For `O=P(O)(O)OCC(O)CO` (stereo not given), which growth is on record?
A: 104%

Q: With `CCCCCCCCCCC(C)Br` (stereo not given) as the compound, how does the growth read?
A: 119%

Q: Which growth does the source give for `CCC(O)CC(CC)CO` (stereo not given) here?
A: 108%

Q: Which growth does the source give for `NC(=S)CN1CCOCC1` here?
A: 118%

Q: How did the growth turn out when `O=[N+]([O-])c1ccc(S(=O)(=O)NN=C2CCCCC2)cc1` was run?
A: 99.5%

Q: For `CC(C)C(C#N)(C(C)C)C(C)C`, which growth is on record?
A: 101%

Q: With `COc1ccc(C2OC(N)=C(O)C2=O)cc1OC` (stereo not given) as the compound, how does the growth read?
A: 105%

Q: `C=CC(=O)OCCCCCCCC` was tested. Which growth did it give?
A: 98.4%

Q: For `O=C1OC(c2ccc(F)cc2)CC1CN1CCOCC1` (stereo not given), which growth is on record?
A: 101%
